Measured values published in PubChem BioAssay AID1159580 (chemical genetic matrix, 2015).
About 2,000 (36%) of roughly 5,500 compounds were called active. About 18% were inconclusive and are not listed. No stated cut-off is given here; in the data, active means normalized growth mostly below about 0.91 (no sharp cut-off); inconclusive means no clear call, values can overlap the other calls; inactive means mostly above about 0.92. The list shows a part of the results.

Test: chemical genetic growth profiling, strain panel (AID 1159580);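 further: tested at 20 µM; growth read once vehicle control cultures reached saturation at 30 °C; 1 = growth at the plate median or of vehicle wells; lower values mean less growth of the strain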
Details: growth OD
[1] = S. cerevisiae deletion strains, locus YAL013W, strain DEP1, active compounds read low
[2] = S. cerevisiae deletion strains, locus YAL040C, strain CLN3, active compounds read low
[3] = S. cerevisiae deletion strains, locus YCL061C, strain MRC1 (second series), active compounds read low
[4] = S. cerevisiae deletion strains, locus YDR363W, strain ESC2, active compounds read low
[5] = S. cerevisiae deletion strains, locus YER002W, strain NOP16, active compounds read low
[6] = S. cerevisiae deletion strains, locus YGR229C, strain SMI1, active compounds read low
[7] = S. cerevisiae deletion strains, locus YMR307W, strain GAS1, active compounds read low
[8] = S. cerevisiae deletion strains, locus YNL153C, strain GIM3, active compounds read low
[9] = S. cerevisiae deletion strains, locus YNL175C, strain NOP13, active compounds read low
[10] = S. cerevisiae deletion strains, locus YNL197C, strain WHI3, active compounds read low
[11] = S. cerevisiae deletion strains, locus YNL224C, strain SQS1, active compounds read low
[12] = S. cerevisiae deletion strains, locus YNL322C, strain KRE1, active compounds read low
[13] = S. cerevisiae deletion strains, locus YOR083W, strain WHI5 (second series), active compounds read low
[14] = S. cerevisiae deletion strains, locus YPL241C, strain CIN2, active compounds read low
[15] = S. cerevisiae deletion strains, locus YGR078C, strain PAC10, active compounds read low
[16] = S. cerevisiae deletion strains, locus YBR229C, strain ROT2, active compounds read low
[17] = S. cerevisiae deletion strains, locus YDL101C, strain DUN1, active compounds read low
[18] = S. cerevisiae deletion strains, locus YDL134C, strain PPH21, active compounds read low
[19] = S. cerevisiae deletion strains, locus YDR150W, strain NUM1, active compounds read low
[20] = S. cerevisiae deletion strains, locus YEL061C, strain CIN8, active compounds read low
[21] = S. cerevisiae deletion strains, locus YHR030C, strain SLT2, active compounds read low
[22] = S. cerevisiae deletion strains, locus YHR087W, strain rtc3, active compounds read low
[23] = S. cerevisiae deletion strains, locus YJL187C, strain SWE1, active compounds read low
[24] = S. cerevisiae deletion strains, locus YJR043C, strain POL32, active compounds read low
[25] = S. cerevisiae deletion strains, locus YJR075W, strain HOC1, active compounds read low
[26] = S. cerevisiae deletion strains, locus YLR039C, strain RIC1, active compounds read low
[27] = S. cerevisiae deletion strains, locus YLR058C, strain SHM2 (second series), active compounds read low
[28] = S. cerevisiae deletion strains, locus YLR085C, strain ARP6, active compounds read low
[29] = S. cerevisiae deletion strains, locus YLR262C, strain YPT6, active compounds read low
[30] = S. cerevisiae deletion strains, locus YML094W, strain GIM5, active compounds read low
[31] = S. cerevisiae deletion strains, locus YMR219W, strain ESC1, active compounds read low
[32] = S. cerevisiae deletion strains, locus YMR263W, strain SAP30, active compounds read low
[33] = S. cerevisiae deletion strains, locus YNL298W, strain CLA4 (second series), active compounds read low
[34] = S. cerevisiae deletion strains, locus YNR030W, strain Alg12, active compounds read low
[35] = S. cerevisiae deletion strains, locus YPL055C, strain LGE1, active compounds read low
[36] = S. cerevisiae deletion strains, locus YPR135W, strain CTF4, active compounds read low
[37] = S. cerevisiae strains, strain wild type, active compounds read low
[38] = S. cerevisiae deletion strains, locus YHR079C, strain IRE1, active compounds read low
[39] = S. cerevisiae deletion strains, locus YJL095W, strain BCK1, active compounds read low
[40] = S. cerevisiae deletion strains, locus YJR066W, strain TOR1, active compounds read low
[41] = S. cerevisiae deletion strains, locus YLR113W, strain HOG1, active compounds read low
[42] = S. cerevisiae deletion strains, locus YNL183C, strain NPR1, active compounds read low
[43] = S. cerevisiae deletion strains, locus YOR231W, strain MKK1, active compounds read low
[44] = S. cerevisiae deletion strains, locus YPL256C, strain CLN2, active compounds read low

Measured: normalized growth

NC(Cc1cccc(-c2ccccc2CP(=O)(O)O)c1)C(=O)O (stereo unspecified)
inactive: [1] 0.998 | [2] 1 | [3] 1 | [4] 0.983 | [5] 1.02 | [6] 1.01 | [7] 0.989 | S. cerevisiae deletion strains, locus YNL128W, strain TEP1, active compounds read low 0.994 | [8] 1.04 | [9] 0.998 | [10] 0.995 | [11] 1 | [12] 1 | [13] 0.989 | [14] 1

C[C@H](Cc1ccccc1)Nc1ncnc2c1ncn2[C@@H]1O[C@H](CO)[C@H](O)C1O (stereo partly specified)
inactive: [1] 0.995 | [2] 0.979 | [3] 1.01 | [4] 0.989 | [5] 0.997 | [15] 1 | [6] 1 | [7] 1 | [8] 1.22 | [9] 0.989 | [10] 0.99 | [11] 1 | [12] 0.996 | [13] 0.988

C/C(=N/O)c1sc2nc(C(F)(F)F)nn2c1C
inactive: [1] 0.954 | [16] 0.957 | [17] 1.01 | [18] 0.966 | [19] 0.975 | [20] 0.981 | [15] 0.956 | [6] 0.982 | [21] 0.89 | [22] 0.961 | [23] 0.974 | [24] 0.977 | [25] 0.997 | [26] 0.795 | [27] 0.953 | [28] 1.05 | [29] 0.86 | [30] 0.943 | [31] 0.963 | [32] 0.964 | [8] 1 | [33] 0.99 | [12] 0.962 | [34] 0.989 | [35] 0.96 | [14] 1.02 | [36] 0.851 | [37] 0.962

Cc1c(C(=O)Sc2ccc(F)cc2F)sc2nc(C(F)(F)F)nn12
active: S. cerevisiae deletion strains, locus YAR019C, strain CDC15, active compounds read low 0.0973 | S. cerevisiae deletion strains, locus YBL105C, strain PKC1, active compounds read low 0.0839 | S. cerevisiae deletion strains, locus YBR135W, strain CKS1, active compounds read low 0.105 | S. cerevisiae deletion strains, locus YBR136W, strain MEC1, active compounds read low 0.0954 | S. cerevisiae deletion strains, locus YBR160W, strain CDC28, active compounds read low 0.0992 | S. cerevisiae deletion strains, locus YDL017W, strain CDC7, active compounds read low 0.0838 | S. cerevisiae deletion strains, locus YDL028C, strain MPS1, active compounds read low 0.38 | [17] 0.0962 | S. cerevisiae deletion strains, locus YDL108W, strain KIN28, active compounds read low 0.105 | S. cerevisiae deletion strains, locus YDL132W, strain cdc53, active compounds read low 0.0969 | S. cerevisiae deletion strains, locus YDL214C, strain PRR2, active compounds read low 0.103 | S. cerevisiae deletion strains, locus YDR052C, strain DBF4, active compounds read low 0.102 | S. cerevisiae deletion strains, locus YDR054C, strain cdc34, active compounds read low 0.0939 | S. cerevisiae deletion strains, locus YDR226W, strain ADK1, active compounds read low 0.105 | S. cerevisiae deletion strains, locus YDR477W, strain SNF1, active compounds read low 0.107 | S. cerevisiae deletion strains, locus YER123W, strain YCK3, active compounds read low 0.111 | S. cerevisiae deletion strains, locus YER133W, strain GLC7, active compounds read low 0.106 | S. cerevisiae deletion strains, locus YFL009W, strain cdc4, active compounds read low 0.102 | S. cerevisiae deletion strains, locus YFL029C, strain CAK1, active compounds read low 0.101 | S. cerevisiae deletion strains, locus YFR003C, strain YPI1, active compounds read low 0.45 | S. cerevisiae deletion strains, locus YFR019W, strain FAB1, active compounds read low 0.107 | S. cerevisiae deletion strains, locus YFR028C, strain CDC14, active compounds read low 0.0976 | S. cerevisiae deletion strains, locus YGR040W, strain KSS1, active compounds read low 0.0958 | S. cerevisiae deletion strains, locus YGR052W, strain FMP48, active compounds read low 0.106 | S. cerevisiae deletion strains, locus YGR092W, strain DBF2, active compounds read low 0.116 | [21] 0.103 | [38] 0.101 | S. cerevisiae deletion strains, locus YHR082C, strain KSP1, active compounds read low 0.133 | S. cerevisiae deletion strains, locus YHR205W, strain SCH9, active compounds read low 0.000493 | S. cerevisiae deletion strains, locus YIL147C, strain SLN1, active compounds read low 0.488 | [39] 0.0913 | S. cerevisiae deletion strains, locus YJL128C, strain PBS2, active compounds read low 0.0913 | S. cerevisiae deletion strains, locus YJL157C, strain FAR1, active compounds read low 0.0866 | S. cerevisiae deletion strains, locus YJR016C, strain ILV3, active compounds read low 0.0901 | S. cerevisiae deletion strains, locus YJR066W, strain TOR1 (second series), active compounds read low 0.0917 | [40] 0.122 | S. cerevisiae deletion strains, locus YKL048C, strain ELM1, active compounds read low 0.131 | S. cerevisiae deletion strains, locus YKL067W, strain YNK1, active compounds read low 0.108 | S. cerevisiae deletion strains, locus YKL101W, strain HSL1, active compounds read low 0.0974 | S. cerevisiae deletion strains, locus YKL193C, strain SDS22, active compounds read low 0.101 | S. cerevisiae deletion strains, locus YKL203C, strain TOR2, active compounds read low 0.103 | [41] 0.145 | S. cerevisiae deletion strains, locus YLR133W, strain CKI1, active compounds read low 0.0966 | S. cerevisiae deletion strains, locus YLR403W, strain SFP1, active compounds read low -0.00147 | S. cerevisiae deletion strains, locus YML070W, strain DAK1, active compounds read low 0.103 | S. cerevisiae deletion strains, locus YMR001C, strain CDC5, active compounds read low 0.0979 | S. cerevisiae deletion strains, locus YMR205C, strain PFK2 (second series), active compounds read low 0.101 | S. cerevisiae deletion strains, locus YMR277W, strain FCP1, active compounds read low 0.1 | S. cerevisiae deletion strains, locus YNL006W, strain LST8, active compounds read low 0.0889 | S. cerevisiae deletion strains, locus YNL020C, strain ARK1, active compounds read low 0.0935 | S. cerevisiae deletion strains, locus YNL161W, strain CBK1, active compounds read low 0.0956 | [42] 0.104 | S. cerevisiae deletion strains, locus YNL207W, strain RIO2, active compounds read low 0.214 | S. cerevisiae deletion strains, locus YNL222W, strain SSU72, active compounds read low 0.102 | S. cerevisiae deletion strains, locus YNL307C, strain MCK1 (second series), active compounds read low 0.105 | S. cerevisiae deletion strains, locus YOL078W, strain AVO1, active compounds read low 0.101 | S. cerevisiae deletion strains, locus YOL136C, strain PFK27, active compounds read low 0.0958 | S. cerevisiae deletion strains, locus YOR061W, strain CKA2, active compounds read low 0.12 | S. cerevisiae deletion strains, locus YOR119C, strain RIO1, active compounds read low 0.116 | [43] 0.103 | S. cerevisiae deletion strains, locus YOR329C, strain SCD5, active compounds read low 0.0884 | S. cerevisiae deletion strains, locus YPL031C, strain PHO85, active compounds read low 0.0971 | S. cerevisiae deletion strains, locus YPL153C, strain RAD53, active compounds read low 0.102 | S. cerevisiae deletion strains, locus YPL204W, strain HRR25, active compounds read low 0.111 | S. cerevisiae deletion strains, locus YPL209C, strain IPL1, active compounds read low 0.0875 | [44] 0.124 | S. cerevisiae deletion strains, locus YPR025C, strain CCL1, active compounds read low 0.0998 | S. cerevisiae deletion strains, locus YPR106W, strain ISR1, active compounds read low 0.109 | S. cerevisiae deletion strains, locus YPR111W, strain DBF20, active compounds read low 0.169 | S. cerevisiae deletion strains, strain NNK1, active compounds read low 0.105 | S. cerevisiae deletion strains, strain TSCII, active compounds read low 0.104

C=CC1(C)CC(=O)C2(O)C(C)(O1)C(OC(C)=O)C(O)C1C(C)(C)CCC(O)C12C (stereo unspecified)
inactive: [2] 0.968 | [3] 0.985 | [19] 1 | [4] 0.969 | [5] 0.986 | [15] 0.996 | [25] 0.992 | [8] 1.02 | [9] 1.02 | [10] 0.994 | [11] 0.99 | [12] 0.985 | [13] 1.01 | [35] 0.994 | [14] 0.998

CSc1nc2cc(Oc3cccc(Cl)c3Cl)c(Cl)cc2[nH]1
active: [21] 0.11 | [38] 0.119 | [39] 0.114 | [40] 0.0117 | [41] 0.156 | [42] 0.000876 | [43] 0.125 | [44] 0.138

CSc1nc2ccccc2[nH]1
inactive: [1] 0.987 | [16] 0.996 | S. cerevisiae deletion strains, locus YCL061C, strain MRC1, active compounds read low 0.992 | [17] 0.999 | [18] 0.948 | [19] 1.02 | [20] 0.936 | [15] 0.99 | [21] 1.03 | [22] 0.969 | [23] 0.973 | [24] 1 | [25] 0.956 | S. cerevisiae deletion strains, locus YKL190W, strain CNB1, active compounds read low 0.984 | [26] 1.01 | [27] 0.983 | [28] 0.895 | [29] 1.01 | [30] 0.96 | [31] 0.99 | [32] 1.02 | [7] 0.89 | [8] 1.02 | [33] 0.95 | [12] 0.977 | [34] 0.923 | [35] 1.03 | [14] 0.944 | [36] 0.973 | [37] 0.981
